Data taken from PubChem BioAssay AID1159580 (chemical genetic matrix, 2015).
The campaign covered roughly 5,500 compounds. About 2,000 (36%) were called active. Not shown: some 18% with an inconclusive outcome. Cut-off read from the data, not from the text of the source: active = normalized growth mostly below about 0.91 (no sharp cut-off); inconclusive = no clear call, values can overlap the other calls; inactive = mostly above about 0.92. This is one part of the list.

Test: chemical genetic growth profiling, strain panel (AID 1159580);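 note: tested at 20 µM; growth read once vehicle control cultures reached saturation at 30 °C; 1 = growth at the plate median or of vehicle wells; lower values mean less growth of the strain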
Settings: S. cerevisiae deletion strains, growth OD

Measured: normalized growth

CC(=O)OC1CC2C(C)(C)CCCC2(C)C2CCC3(C)C(c4ccoc4)OC(=O)C4OC43C12C (stereo not drawn)
inactive: locus YAL013W, strain DEP1, hits give low values 0.993 | locus YBR021W, strain FUR4, hits give low values 0.981 | locus YBR229C, strain ROT2, hits give low values 0.995 | locus YCL029C, strain bik1, hits give low values 1.02 | locus YDL035C, strain GPR1, hits give low values 0.975 | locus YDL074C, strain BRE1, hits give low values 0.988 | locus YDL101C, strain DUN1, hits give low values 1.02 | locus YDL134C, strain PPH21, hits give low values 0.987 | locus YDL185W, strain tfp1, hits give low values 1.03 | locus YDL192W, strain arf1, hits give low values 1.01 | locus YDR101C, strain arx1, hits give low values 1.02 | locus YDR150W, strain NUM1, hits give low values 1 | locus YDR162C, strain NBP2, hits give low values 0.979 | locus YDR318W, strain mcm21, hits give low values 1.01 | locus YDR388W, hits give low values 1.01 | locus YDR502C, strain sam2, hits give low values 0.999 | locus YEL061C, strain CIN8, hits give low values 1 | locus YER110C, hits give low values 1.02 | locus YER155C, strain BEM2, hits give low values 1 | locus YER167W, strain BCK2, hits give low values 1 | locus YGL078C, strain dbp3, hits give low values 1.01 | locus YGL086W, strain mad1, hits give low values 1 | locus YGL248W, strain PDE1, hits give low values 1 | locus YGR135W, strain pre9, hits give low values 1 | locus YGR252W, strain gcn5, hits give low values 0.914 | locus YHR030C, strain SLT2, hits give low values 1.01 | locus YHR079C, strain IRE1 (second series), hits give low values 1.01 | locus YHR094C, strain hxt1, hits give low values 1.01 | locus YHR129C, strain ARP1, hits give low values 1 | locus YHR200W, strain rpn10, hits give low values 1 | locus YIL066C, strain RNR3, hits give low values 1 | locus YIL073C, strain SPO22, hits give low values 1.02 | locus YIL125W, strain kgd1, hits give low values 1.01 | locus YIR030C, strain dcg1, hits give low values 1.01 | locus YJL095W, strain BCK1, hits give low values 0.991 | locus YJL134W, strain LCB3, hits give low values 1.01 | locus YJL168C, strain set2, hits give low values 1.01 | locus YJL187C, strain SWE1 (second series), hits give low values 0.999 | locus YJR043C, strain POL32, hits give low values 0.978 | locus YJR075W, strain HOC1, hits give low values 0.995 | locus YKL009W, strain mrt4, hits give low values 1 | locus YKL068W, hits give low values 1.01 | locus YKL085W, strain MDH1 (second series), hits give low values 1 | locus YKL085W, strain MDH1, hits give low values 1 | locus YKL190W, strain CNB1, hits give low values 1 | locus YKR001C, strain vps1, hits give low values 0.993 | locus YLR039C, strain RIC1, hits give low values 1.01 | locus YLR058C, strain SHM2, hits give low values 1.01 | locus YLR102C, strain apc9, hits give low values 1.01 | locus YLR262C, strain YPT6, hits give low values 1.03 | locus YLR268W, strain sec22, hits give low values 1.01 | locus YLR330W, strain CHS5, hits give low values 1.01 | locus YLR342W, strain FKS1 (second series), hits give low values 0.954 | locus YLR371W, strain rom2, hits give low values 1.02 | locus YLR418C, strain cdc73, hits give low values 1.01 | locus YML016C, strain PPZ1, hits give low values 1.01 | locus YML032C, strain rad52, hits give low values 1.01 | locus YML124C, strain tub3, hits give low values 1.02 | locus YMR078C, strain ctf18, hits give low values 1.02 | locus YMR223W, strain ubp8, hits give low values 1 | locus YMR263W, strain SAP30, hits give low values 1.01 | locus YMR307W, strain GAS1, hits give low values 0.854 | locus YNL067W, strain RPL9B, hits give low values 1.02 | locus YNL153C, strain GIM3, hits give low values 1 | locus YNL233W, strain BNI4, hits give low values 0.99 | locus YNL250W, strain rad50, hits give low values 1.01 | locus YNL271C, strain bni1, hits give low values 0.998 | locus YNL298W, strain CLA4, hits give low values 1.01 | locus YNL307C, strain MCK1, hits give low values 1.01 | locus YNR052C, strain pop2, hits give low values 1.01 | locus YOL012C, strain htz1 0.802 | locus YOL147C, strain pex11, hits give low values 1.01 | locus YOR061W, strain CKA2, hits give low values 1.01 | locus YOR069W, strain VPS5, hits give low values 1.01 | locus YOR136W, strain idh2, hits give low values 1.01 | locus YOR144C, strain elg1, hits give low values 1.01 | locus YOR184W, strain ser1, hits give low values 1.01 | locus YOR316C, strain cot1, hits give low values 1.01 | locus YPR119W, strain clb2, hits give low values 1.01 | locus YPR141C, strain kar3, hits give low values 1.02 | locus YPR163C, strain tif3, hits give low values 1.02 | locus YPR167C, strain met16, hits give low values 1.01 | strain wtn01, hits give low values 1
